# About 2,000 (36%) of roughly 5,500 compounds were called active. Not shown: some 18% with an inconclusive outcome. Cut-off read from the data, not from the text of the source: active = normalized growth mostly below about 0.91 (no sharp cut-off); inconclusive = no clear call, values can overlap the other calls; inactive = mostly above about 0.92. The list shows a part of the results.
# Assay: chemical genetic growth profiling, strain panel (AID 1159580);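 note: tested at 20 µM; growth read once vehicle control cultures reached saturation at 30 °C; 1 = growth at the plate median or of vehicle wells; lower values mean less growth of the strain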
# Settings: S. cerevisiae deletion strains, growth OD
structure (smiles),measurement,setting,value
O=C(OOC(=O)c1ccccc1)c1ccccc1,normalized growth,"locus YAL021C, strain ccr4, active compounds read low",0.969 (inactive)
same,normalized growth,"locus YAL026C, strain drs2, active compounds read low",0.952 (inactive)
same,normalized growth,"locus YAL030W, strain snc1, active compounds read low",0.976 (inactive)
same,normalized growth,"locus YBL061C, strain skt5, active compounds read low",0.962 (inactive)
same,normalized growth,"locus YBR009C, strain hhf1, active compounds read low",0.96 (inactive)
same,normalized growth,"locus YBR023C, strain chs3, active compounds read low",0.977 (inactive)
same,normalized growth,"locus YBR171W, strain sec66, active compounds read low",0.948 (inactive)
same,normalized growth,"locus YBR231C, strain swc5, active compounds read low",0.978 (inactive)
same,normalized growth,"locus YBR279W, strain paf1, active compounds read low",0.991 (inactive)
same,normalized growth,"locus YCL011C, strain gbp2, active compounds read low",0.962 (inactive)
same,normalized growth,"locus YCL016C, strain dcc1, active compounds read low",0.956 (inactive)
same,normalized growth,"locus YCL061C, strain MRC1, active compounds read low",0.96 (inactive)
same,normalized growth,"locus YCL069W, strain vba3, active compounds read low",0.993 (inactive)
same,normalized growth,"locus YCR088W, strain abp1, active compounds read low",0.998 (inactive)
same,normalized growth,"locus YDL005C, strain med2, active compounds read low",0.977 (inactive)
same,normalized growth,"locus YDL040C, strain nat1, active compounds read low",0.992 (inactive)
same,normalized growth,"locus YDR001C, strain nth1, active compounds read low",0.976 (inactive)
same,normalized growth,"locus YDR069C, strain doa4, active compounds read low",0.965 (inactive)
same,normalized growth,"locus YDR137W, strain rgp1, active compounds read low",0.959 (inactive)
same,normalized growth,"locus YDR159W, strain sac3, active compounds read low",0.94 (inactive)
same,normalized growth,"locus YDR195W, strain ref2",1.01 (inactive)
same,normalized growth,"locus YDR297W, strain sur2, active compounds read low",0.982 (inactive)
same,normalized growth,"locus YDR334W, strain swr1, active compounds read low",0.92 (inactive)
same,normalized growth,"locus YDR335W, strain msn5, active compounds read low",0.986 (inactive)
same,normalized growth,"locus YDR392W, strain spt3, active compounds read low",0.933 (inactive)
same,normalized growth,"locus YEL003W, strain gim4, active compounds read low",0.989 (inactive)
same,normalized growth,"locus YEL037C, strain rad23, active compounds read low",0.977 (inactive)
same,normalized growth,"locus YEL061C, strain CIN8 (second series), active compounds read low",0.985 (inactive)
same,normalized growth,"locus YER015W, strain faa2, active compounds read low",0.959 (inactive)
same,normalized growth,"locus YER016W, strain bim1, active compounds read low",0.993 (inactive)
same,normalized growth,"locus YER111C, strain swi4, active compounds read low",0.972 (inactive)
same,normalized growth,"locus YER155C, strain BEM2 (second series), active compounds read low",0.971 (inactive)
same,normalized growth,"locus YFR010W, strain ubp6, active compounds read low",0.948 (inactive)
same,normalized growth,"locus YGL167C, strain pmr1, active compounds read low",0.965 (inactive)
same,normalized growth,"locus YGL173C, strain kem1, active compounds read low",0.956 (inactive)
same,normalized growth,"locus YGL227W, strain vid30, active compounds read low",0.981 (inactive)
same,normalized growth,"locus YGL240W, strain doc1, active compounds read low",0.989 (inactive)
same,normalized growth,"locus YGL253W, strain hxk2, active compounds read low",0.96 (inactive)
same,normalized growth,"locus YHR013C, strain ard1, active compounds read low",0.959 (inactive)
same,normalized growth,"locus YHR027C, strain rpn1, active compounds read low",0.95 (inactive)
same,normalized growth,"locus YHR030C, strain SLT2, active compounds read low",0.842 (active)
same,normalized growth,"locus YHR079C, strain IRE1, active compounds read low",0.799 (active)
same,normalized growth,"locus YHR142W, strain chs7, active compounds read low",0.95 (inactive)
same,normalized growth,"locus YJL092W, strain hpr5, active compounds read low",0.97 (inactive)
same,normalized growth,"locus YJL095W, strain BCK1 (second series), active compounds read low",0.993 (inactive)
same,normalized growth,"locus YJL095W, strain BCK1, active compounds read low",0.812 (active)
same,normalized growth,"locus YJL115W, strain asf1, active compounds read low",0.95 (inactive)
same,normalized growth,"locus YJL129C, strain trk1, active compounds read low",0.991 (inactive)
same,normalized growth,"locus YJL154C, strain vps35, active compounds read low",0.984 (inactive)
same,normalized growth,"locus YJL164C, strain tpk1, active compounds read low",0.983 (inactive)
same,normalized growth,"locus YJL166W, strain qcr8, active compounds read low",0.964 (inactive)
same,normalized growth,"locus YJL187C, strain SWE1, active compounds read low",0.981 (inactive)
same,normalized growth,"locus YJR066W, strain TOR1, active compounds read low",0.82 (active)
same,normalized growth,"locus YKL160W, strain elf1, active compounds read low",0.969 (inactive)
same,normalized growth,"locus YKR026C, strain gcn3, active compounds read low",0.979 (inactive)
same,normalized growth,"locus YKR091W, strain srl3, active compounds read low",0.976 (inactive)
same,normalized growth,"locus YLL001W, strain dnm1, active compounds read low",0.941 (inactive)
same,normalized growth,"locus YLL026W, active compounds read low",0.974 (inactive)
same,normalized growth,"locus YLL041C, strain sdh2, active compounds read low",0.968 (inactive)
same,normalized growth,"locus YLR027C, strain aat2, active compounds read low",0.961 (inactive)
same,normalized growth,"locus YLR113W, strain HOG1, active compounds read low",0.642 (active)
same,normalized growth,"locus YLR221C, strain rsa3, active compounds read low",0.93 (inactive)
same,normalized growth,"locus YLR258W, strain gsy2, active compounds read low",0.991 (inactive)
same,normalized growth,"locus YLR262C, strain YPT6 (second series), active compounds read low",0.976 (inactive)
same,normalized growth,"locus YLR320W, strain mms22, active compounds read low",0.95 (inactive)
same,normalized growth,"locus YLR342W, strain FKS1, active compounds read low",0.971 (inactive)
same,normalized growth,"locus YLR357W, strain rsc2, active compounds read low",0.975 (inactive)
same,normalized growth,"locus YLR370C, strain arc18, active compounds read low",0.954 (inactive)
same,normalized growth,"locus YLR384C, strain iki3, active compounds read low",0.954 (inactive)
same,normalized growth,"locus YML120C, strain ndi1, active compounds read low",0.944 (inactive)
same,normalized growth,"locus YMR058W, strain fet3, active compounds read low",0.953 (inactive)
same,normalized growth,"locus YMR125W, strain sto1, active compounds read low",0.979 (inactive)
same,normalized growth,"locus YMR129W, active compounds read low",0.998 (inactive)
same,normalized growth,"locus YMR205C, strain PFK2, active compounds read low",0.949 (inactive)
same,normalized growth,"locus YMR231W, strain pep5, active compounds read low",0.984 (inactive)
same,normalized growth,"locus YNL071W, strain lat1, active compounds read low",0.981 (inactive)
same,normalized growth,"locus YNL183C, strain NPR1, active compounds read low",0.773 (active)
same,normalized growth,"locus YNL209W, strain ssb2, active compounds read low",0.981 (inactive)
same,normalized growth,"locus YNL248C, strain rpa49, active compounds read low",0.957 (inactive)
same,normalized growth,"locus YNL322C, strain KRE1 (second series), active compounds read low",0.941 (inactive)
same,normalized growth,"locus YNR049C, strain mso1, active compounds read low",0.959 (inactive)
same,normalized growth,"locus YOR001W, strain rrp6, active compounds read low",0.982 (inactive)
same,normalized growth,"locus YOR070C, strain gyp1, active compounds read low",0.981 (inactive)
same,normalized growth,"locus YOR080W, strain dia2, active compounds read low",0.961 (inactive)
same,normalized growth,"locus YOR083W, strain WHI5, active compounds read low",0.965 (inactive)
same,normalized growth,"locus YOR106W, strain vam3, active compounds read low",0.926 (inactive)
same,normalized growth,"locus YOR231W, strain MKK1, active compounds read low",0.792 (active)
same,normalized growth,"locus YOR265W, strain rbl2, active compounds read low",0.98 (inactive)
same,normalized growth,"locus YOR270C, strain vph1, active compounds read low",0.973 (inactive)
same,normalized growth,"locus YOR290C, strain snf2, active compounds read low",0.917 (inactive)
same,normalized growth,"locus YPL051W, strain arl3, active compounds read low",0.97 (inactive)
same,normalized growth,"locus YPL078C, strain atp4, active compounds read low",0.966 (inactive)
same,normalized growth,"locus YPL106C, strain sse1, active compounds read low",0.977 (inactive)
same,normalized growth,"locus YPL240C, strain hsp82, active compounds read low",0.982 (inactive)
same,normalized growth,"locus YPL256C, strain CLN2, active compounds read low",0.773 (active)

# — PubChem BioAssay AID1159580 (chemical genetic matrix, 2015)
